# Laboratory results as given in the supplement of paper PMC9135407.
# “And” between values parts separate entries of the source, which are not always exact repeats. Equal values may be shown once. Where a name gives a salt, the structure may show the parent alone. Screen size: about 5,800 compounds; about 620 (11%) showed activity. The sample as a whole holds a higher share of actives than the screen did. Unmarked numbers belong to inactive results.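 Rule for the calls: active = score above a cut-off or among the top three wells of a plate; in these data no inactive exceeds 0.85.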
# Test system: primary human hepatic stellate cells (donor 1)
# Assay: scaled lipid accumulation score (0 = DMSO-like, 1 = nortriptyline-like); higher = stronger HSC inactivation (lipid re-accumulation), active = hit call of the paper
# Conditions: 48 h
# Experimental: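 Primary lipid accumulation screen in primary human hepatic stellate cell myofibroblasts (donor 1, passage 8) in 384-well plates. 100 nL of library compound was pin-transferred into 30 µL medium in duplicate, and cells were treated for 48 h. The 'Scaled' score combines distance from plate baseline, toxicity and reproducibility penalties, and is normalised to nortriptyline (positive) and DMSO (negative) controls on each plate. A hit is defined as scaled >0.85 or among the top 3 wells per plate.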
# [1] = library stock concentration: 1 mM
# [2] = library stock concentration: 3.33 mM
# [3] = library stock concentration: 10 mM
# [4] = library stock concentration: 80 uM
# [5] = library stock concentration: 400 uM
# [6] = library stock concentration: 2 mM
smiles,measurement,setting,value
CCCCC/C=C\C/C=C\C/C=C\C/C=C\CCCCCC(=O)O [Adrenic Acid],scaled lipid accumulation score,[1],≤ 0
O=C(Nc1ccccc1-c1cn2c(CN3CCNCC3)csc2n1)c1cnc2ccccc2n1,scaled lipid accumulation score,[2],0.121
same,scaled lipid accumulation score,[3],0.384
CCOC(=O)[C@H](CCc1ccccc1)N[C@@H](C)C(=O)N1[C@H](C(=O)O)C[C@H]2CCCC[C@@H]21 [Trandolapril],scaled lipid accumulation score,[3],0.059 and 0.177
CCCCCC(=O)/C=C/[C@@H]1[C@@H](CCCCCCC(=O)O)[C@@H](O)C[C@H]1O [15-keto Prostaglandin F1.alpha.],scaled lipid accumulation score,[1],≤ 0
Cc1cnc(CNC(=O)c2c(=O)c3ccc(N4CCCN(C)CC4)nc3n3c2sc2ccccc23)cn1,scaled lipid accumulation score,[4],≤ 0
same,scaled lipid accumulation score,[5],≤ 0
same,scaled lipid accumulation score,[6],≤ 0
same,scaled lipid accumulation score,[3],≤ 0
CCOC(=O)[C@H](CCc1ccccc1)N[C@H]1CCc2ccccc2N(CC(=O)O)C1=O [Benazepril hydrochloride],scaled lipid accumulation score,[3],≤ -0.027 and 0.038
CC(CN(C)C)CN1c2ccccc2CCc2ccccc21 (configuration not stated) [Trimipramine maleate salt],scaled lipid accumulation score,,0.27
CCOC(=O)[C@H](CCc1ccccc1)N[C@H]1CCc2ccccc2N(CC(=O)O)C1=O [Benazepril HCl],scaled lipid accumulation score,[2],≤ 0
same,scaled lipid accumulation score,[3],≤ 0
CC(CN(C)C)CN1c2ccccc2CCc2ccccc21.O=C(O)/C=C\C(=O)O (configuration not stated) [Trimipramine maleate],scaled lipid accumulation score,[3],0.877 (active)
CC(CN(C)C)CN1c2ccccc2Sc2ccccc21.O=C(O)C(O)C(O)C(=O)O (configuration not stated) [Trimeprazine tartrate],scaled lipid accumulation score,library stock concentration: 4.5 mM,0.915 (active)
COc1ccc2c(c1)N(C[C@H](C)CN(C)C)c1ccccc1S2 [Methotrimeprazine maleat salt],scaled lipid accumulation score,,0.642
CCOC(=O)[C@H](CCc1ccccc1)N[C@H]1CCc2ccccc2N(CC(=O)O)C1=O,scaled lipid accumulation score,[3],≤ 0
CC(CN(C)C)CN1c2ccccc2CCc2ccccc21 (configuration not stated) [Trimipramine maleate],scaled lipid accumulation score,library stock concentration: 4.9 mM,0.715
same,scaled lipid accumulation score,[3],0.647
CC(CN(C)C)CN1c2ccccc2Sc2ccccc21 (configuration not stated) [Trimeprazine tartrate],scaled lipid accumulation score,,0.689
same,scaled lipid accumulation score,[3],0.834
COc1ccc(-c2oc3c(CC=C(C)C)c(O[C@@H]4O[C@H](CO)[C@@H](O)[C@H](O)[C@H]4O)cc(O)c3c(=O)c2O[C@@H]2O[C@@H](C)[C@H](O)[C@@H](O)[C@H]2O)cc1,scaled lipid accumulation score,[3],≤ 0
COc1ccc(-c2oc3c(CC=C(C)C)c(O[C@@H]4O[C@H](CO)[C@@H](O)[C@H](O)[C@H]4O)cc(O)c3c(=O)c2O[C@@H]2O[C@@H](C)[C@H](O)[C@@H](O)[C@H]2O)cc1 [Icariin],scaled lipid accumulation score,[2],0.048
same,scaled lipid accumulation score,[3],≤ 0
CCCCC[C@H](O)/C=C/[C@H]1[C@H](O)CC(=O)[C@@H]1C/C=C\CCCC(=O)OCC(O)CO (some centres not stated) [Prostaglandin E2-1-glyceryl ester],scaled lipid accumulation score,[1],≤ 0
CCCCC[C@H](O)/C=C/[C@@H]1[C@@H](C/C=C\CCCC(=O)NCC)[C@@H](O)C[C@H]1O [Prostaglandin F2.alpha. ethyl amide],scaled lipid accumulation score,[1],≤ 0
CCCCCCCCCCCCCCOc1ccc(C(=O)O)o1,scaled lipid accumulation score,[1],0.036
COc1ccc(-c2cnc3c(-c4ccsc4)cnn3c2)cc1 [VEGF Receptor 2 Kinase Inhibitor IV],scaled lipid accumulation score,[2],≤ 0
Cc1ccc(S(=O)(=O)C=CC#N)cc1,scaled lipid accumulation score,[2],0.718
same,scaled lipid accumulation score,[3],0.445
Cc1ccc(S(=O)(=O)/C=C/C#N)cc1 [listing 1 of 2 here],scaled lipid accumulation score,[4],≤ -0.001
same,scaled lipid accumulation score,[5],≤ -0.001
same,scaled lipid accumulation score,[6],0.813
same,scaled lipid accumulation score,[2],0.807
same,scaled lipid accumulation score,[3],0.729 and 0.437
same,scaled lipid accumulation score,library stock concentration: 24.1 mM,0.648
CC(C)(C)c1ccc(S(=O)(=O)/C=C/C#N)cc1 [listing 1 of 2 here],scaled lipid accumulation score,[3],1.12 (active)
"CC(C)(C)c1ccc(S(=O)(=O)Nc2ccc(-n3ccnc3)cc2)cc1 [Stem-Cell Factor/c-Kit Inhibitor, ISCK03]",scaled lipid accumulation score,[2],≤ 0
Cc1ccc(S(=O)(=O)/C=C/C#N)cc1 [listing 2 of 2 here],scaled lipid accumulation score,[3],0.931 (active)
CC(C)(C)c1ccc(S(=O)(=O)/C=C/C#N)cc1 [listing 2 of 2 here],scaled lipid accumulation score,[3],0.172
Cc1cc2c(C(=O)NCC(C)c3ccccc3)c(O)c(O)cc2c(O)c1-c1c(C)cc2c(C(=O)NCC(C)c3ccccc3)c(O)c(O)cc2c1O (configuration not stated) [Sabutoclax],scaled lipid accumulation score,[2],0.768
same,scaled lipid accumulation score,[3],0.582
COc1cc(CCc2cc(NC(=O)c3ccc(N4CC(C)NC(C)C4)cc3)n[nH]2)cc(OC)c1 (configuration not stated),scaled lipid accumulation score,[4],≤ -0.016
same,scaled lipid accumulation score,[5],≤ -0.016
same,scaled lipid accumulation score,[6],0.369
same,scaled lipid accumulation score,[2],0.476
same,scaled lipid accumulation score,[3],0.5
CC(Cc1ccccc1)Nc1ncnc2c1ncn2C1OC(CO)C(O)C1O (stereo not drawn) [R(-)-N6-(2-Phenylisopropyl)adenosine],scaled lipid accumulation score,[3],≤ -0.055
N#Cc1c(O)c2c(-c3ccc(-c4ccccc4O)cc3)csc2[nH]c1=O,scaled lipid accumulation score,[2],0.004
same,scaled lipid accumulation score,[3],≤ 0 and 0.001
CC1(C)S[C@@H]2[C@H](NC(=O)COc3ccccc3)C(=O)N2[C@H]1C(=O)O [Penicillin V],scaled lipid accumulation score,[3],≤ 0
CC1(C)S[C@@H]2[C@H](NC(=O)COc3ccccc3)C(=O)N2[C@H]1C(=O)O [Penicillin v potassium],scaled lipid accumulation score,library stock concentration: 5.1 mM,0.003
same,scaled lipid accumulation score,[3],≤ 0
Cc1ccc(Sc2cncc3sc(C(N)=O)cc23)cc1,scaled lipid accumulation score,[2],0.183
same,scaled lipid accumulation score,[3],0.478 and 0.373
CCOC(=O)CCC(=O)O[C@H]1[C@H](O[C@@H]2[C@@H](C)[C@H](O[C@H]3C[C@@](C)(OC)[C@@H](O)[C@H](C)O3)[C@@H](C)C(=O)O[C@H](CC)[C@@](C)(O)[C@H](O)[C@@H](C)C(=O)[C@H](C)C[C@@]2(C)O)O[C@H](C)C[C@@H]1N(C)C [Eryped],scaled lipid accumulation score,[3],≤ 0
CCOC(=O)CCC(=O)O[C@H]1[C@H](O[C@@H]2[C@@H](C)[C@H](O[C@H]3C[C@@](C)(OC)[C@@H](O)[C@H](C)O3)[C@@H](C)C(=O)O[C@H](CC)[C@@](C)(O)[C@H](O)[C@@H](C)C(=O)[C@H](C)C[C@@]2(C)O)O[C@H](C)C[C@@H]1N(C)C [Erythromycin ethylsuccinate],scaled lipid accumulation score,library stock concentration: 2.3 mM,≤ -0.001
same,scaled lipid accumulation score,[3],≤ 0
Nc1c2c(nc3ccccc13)CCCC2 [Tacrine hydrochloride],scaled lipid accumulation score,[3],0.064
Nc1c2c(nc3ccccc13)CCCC2,scaled lipid accumulation score,library stock concentration: 9.7 mM,0.039
Nc1c2c(nc3ccccc13)CCCC2O (configuration not stated) [Hydroxytacrine maleate],scaled lipid accumulation score,library stock concentration: 9.3 mM,≤ -0.006
same,scaled lipid accumulation score,[3],0.056
"Nc1c2c(nc3ccccc13)CCCC2 [9-Amino-1,2,3,4-tetrahydroacridine hydrochloride]",scaled lipid accumulation score,[3],0.401
Nc1c2c(nc3ccccc13)CCCC2 [Tacrine (hydrochloride)],scaled lipid accumulation score,[1],0.026
Cl.Cl.c1ccc2c(NCCCCCCCNc3c4c(nc5ccccc35)CCCC4)c3c(nc2c1)CCCC3 [bis(7)-Tacrine],scaled lipid accumulation score,[1],1.11 (active)
"CCCCCC(=O)CC[C@H]1C=CC(=O)[C@@H]1C/C=C\CCCC(=O)O [13,14-dihydro-15-keto Prostaglandin A2]",scaled lipid accumulation score,[1],≤ 0
CCCCC[C@H](O)/C=C/[C@H]1C2CC(CO2)[C@@H]1C/C=C/CCCC(=O)O (some centres not stated),scaled lipid accumulation score,[1],≤ 0
CCCCC[C@](C)(O)/C=C/[C@@H]1[C@@H](C/C=C\CCCC(=O)O)[C@@H](O)C[C@H]1O [15(S)-15-methyl Prostaglandin F2.alpha.],scaled lipid accumulation score,[1],≤ 0
"CCCCC/C=C\C/C=C\CC1OC1C/C=C\CCCC(=O)O (configuration not stated) [8,9-Epoxyeicosatrienoic acid]",scaled lipid accumulation score,library stock concentration: 100 uM,≤ -0.021
"CNC(=O)c1cc(Oc2ccc(NC(=O)Nc3ccc(Cl)c(C(F)(F)F)c3)cc2)ccn1 [Sorafenib  (Nexavar, BAY43-9006) (2 mM)]",scaled lipid accumulation score,[6],0.299
"CNC(=O)c1cc(Oc2ccc(NC(=O)Nc3ccc(Cl)c(C(F)(F)F)c3)cc2)ccn1 [Sorafenib (Nexavar, BAY43-9006) (10 mM)]",scaled lipid accumulation score,[3],1.21 (active)
CNC(=O)c1cc(Oc2ccc(NC(=O)Nc3ccc(Cl)c(C(F)(F)F)c3)c(F)c2)ccn1 [Regorafenib (BAY 73-4506)],scaled lipid accumulation score,[2],≤ 0
same,scaled lipid accumulation score,[3],≤ 0
CNC(=O)c1cc(Oc2ccc(NC(=O)Nc3ccc(Cl)c(C(F)(F)F)c3)cc2)ccn1 [Sorafenib Tosylate],scaled lipid accumulation score,[2],0.005
same,scaled lipid accumulation score,[3],≤ 0
CNC(=O)c1cc(Oc2ccc(NC(=O)Nc3ccc(Cl)c(C(F)(F)F)c3)cc2)ccn1 [Sorafenib],scaled lipid accumulation score,[2],≤ 0
same,scaled lipid accumulation score,[3],≤ 0
"CNC(=O)c1cc(Oc2ccc(NC(=O)Nc3ccc(Cl)c(C(F)(F)F)c3)cc2)ccn1 [Sorafenib  (Nexavar, BAY43-9006) (0.4 mM)]",scaled lipid accumulation score,[5],0.021
CNC(=O)c1cc(Oc2ccc(NC(=O)Nc3ccc(Cl)c(C(F)(F)F)c3)c(F)c2)ccn1 [Regorafenib],scaled lipid accumulation score,[4],≤ -0.016
same,scaled lipid accumulation score,[5],0.033
same,scaled lipid accumulation score,[6],≤ -0.016
same,scaled lipid accumulation score,[3],≤ -0.016
CNC(=O)c1cc(Oc2ccc(NC(=O)Nc3ccc(Cl)c(C(F)(F)F)c3)cc2)ccn1,scaled lipid accumulation score,[4],0.04
same,scaled lipid accumulation score,[5],0.075
same,scaled lipid accumulation score,[6],≤ 0
same,scaled lipid accumulation score,[3],0.672
CC1(C(=O)O)NCCc2cc(O)c(O)cc21 (configuration not stated) [Salsolinol-1-carboxylic acid],scaled lipid accumulation score,[3],0.05
